# Reference: the supplement of paper PMC8728848
# The entries come from a sample that favours the strongest signals as a whole.
# B1: CGL (Crenomytilus grayanus), H2FH31 (protein)
# chain: MTTFLIKHKASGKFLHPYGGSSNPANNTKLVLHSDIHERMYFQFDVVDERWGYIKHVASGKIVHPYGGQANPPNETNMVLHQDRHDRALFAMDFFNDNIMHKGGKYIHPKGGSPNPPNNTETVIHGDKHAAMEFIFVSPKNKDKRVLVYA
# Tests used:
# Test in all cases: glycan array binding signal (z-score within array); higher = stronger binding
# Settings in all cases: glycan notation: IUPAC condensed, linker removed
# [1] = molecular target: Fuc(a1-2)Gal(b1-3)GlcNAc(b1-2)Man(a1-3)[Fuc(a1-2)Gal(b1-3)GlcNAc(b1-2)Man(a1-6)]Man(b1-4)GlcNAc(b1-4)GlcNAc
# Outline: (§1)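 From the Consortium for Functional Glycomics database, 3228 arrays were curated, keeping only those whose protein sequence was available. Binding is given as a within-array Z-score averaged across arrays sharing a protein sequence and across linkers. Negative Z-scores can be read as non-binding.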
# [2] = molecular target: Fuc(a1-2)Gal(b1-3)GlcNAc(b1-3)[Gal(b1-4)GlcNAc(b1-6)]Gal(b1-4)Glc
# Outline: as §1
# [3] = molecular target: Fuc(a1-2)Gal(b1-3)[Fuc(a1-4)]GlcNAc
# Outline: as §1
# [4] = molecular target: Fuc(a1-2)Gal(b1-4)GlcNAc(b1-3)Gal(b1-4)GlcNAc(b1-2)Man(a1-3)[Fuc(a1-2)Gal(b1-4)GlcNAc(b1-3)Gal(b1-4)GlcNAc(b1-2)Man(a1-6)]Man(b1-4)GlcNAc(b1-4)GlcNAc
# Outline: as §1
# [5] = molecular target: Fuc(a1-2)Gal(b1-4)GlcNAc(b1-3)[Fuc(a1-2)Gal(b1-4)GlcNAc(b1-6)]GalNAc
# Outline: as §1
# [6] = molecular target: Fuc(a1-2)[Gal(a1-3)]Gal(b1-4)GlcNAc
# Outline: as §1
# [7] = molecular target: Fuc(a1-2)[Gal(a1-4)]Gal(b1-4)GlcNAc
# Outline: as §1
# [8] = molecular target: Fuc(a1-2)[GalNAc(a1-3)]Gal
# Outline: as §1
# [9] = molecular target: Fuc(a1-2)[GalNAc(a1-3)]Gal(b1-4)GlcNAc(b1-2)Man(a1-3)[Fuc(a1-2)[GalNAc(a1-3)]Gal(b1-4)GlcNAc(b1-2)Man(a1-6)]Man(b1-4)GlcNAc(b1-4)[Fuc(a1-6)]GlcNAc
# Outline: as §1
# [10] = molecular target: Fuc(a1-2)[GalNAc(a1-3)]Gal(b1-4)GlcNAc(b1-6)GalNAc
# Outline: as §1
# [11] = molecular target: Fuc(a1-2)[GalNAc(a1-3)]Gal(b1-4)[Fuc(a1-3)]GlcNAc(b1-3)GalNAc
# Outline: as §1
# [12] = molecular target: Fuc(a1-3)[Gal(b1-4)]GlcNAc6S
# Outline: as §1
# [13] = molecular target: Gal(a1-3)Gal(b1-4)GlcNAc(b1-2)Man
# Outline: as §1
# [14] = molecular target: Gal(a1-3)Gal(b1-4)GlcNAc(b1-2)Man(a1-3)[Gal(a1-3)Gal(b1-4)GlcNAc(b1-2)Man(a1-6)]Man(b1-4)GlcNAc(b1-4)GlcNAc
# Outline: as §1
# [15] = molecular target: Gal(a1-3)Gal(b1-4)GlcNAc(b1-3)GalNAc
# Outline: as §1
# [16] = molecular target: Gal(a1-3)[Gal(a1-4)]Gal(b1-4)GlcNAc
# Outline: as §1
# [17] = molecular target: Gal(a1-4)Gal(b1-3)GlcNAc(b1-2)Man(a1-3)[Gal(a1-4)Gal(b1-3)GlcNAc(b1-2)Man(a1-6)]Man(b1-4)GlcNAc(b1-4)GlcNAc
# Outline: as §1
# [18] = molecular target: Gal(a1-4)Gal(b1-4)GlcNAc
# Outline: as §1
# [19] = molecular target: Gal(a1-4)Gal(b1-4)GlcNAc(b1-2)Man(a1-3)[Gal(a1-4)Gal(b1-4)GlcNAc(b1-2)Man(a1-6)]Man(b1-4)GlcNAc(b1-4)GlcNAc
# Outline: as §1
# [20] = molecular target: Gal(a1-4)Gal(b1-4)GlcNAc(b1-3)Gal(b1-4)Glc
# Outline: as §1
# [21] = molecular target: Gal(b1-3)Gal(b1-4)GlcNAc
# Outline: as §1
# [22] = molecular target: Gal(b1-3)GalNAc(a1-3)[Fuc(a1-2)]Gal(b1-4)Glc
# Outline: as §1
# [23] = molecular target: Gal(b1-3)GalNAc(a1-3)[Fuc(a1-2)]Gal(b1-4)GlcNAc
# Outline: as §1
# [24] = molecular target: Gal(b1-3)GlcNAc(a1-3)Gal(b1-4)GlcNAc
# Outline: as §1
# [25] = molecular target: Gal(b1-3)GlcNAc(a1-6)Gal(b1-4)GlcNAc
# Outline: as §1
# [26] = molecular target: Gal(b1-3)GlcNAc(b1-2)[Gal(b1-3)GlcNAc(b1-6)]Man(a1-6)[Gal(b1-3)GlcNAc(b1-2)Man(a1-3)]Man(b1-4)GlcNAc(b1-4)GlcNAc
# Outline: as §1
# [27] = molecular target: Gal(b1-3)GlcNAc(b1-6)Gal(b1-4)GlcNAc
# Outline: as §1
# [28] = molecular target: Gal(b1-3)[Neu5Ac(a2-6)]GalNAc
# Outline: as §1
# [29] = molecular target: Gal(b1-4)GlcNAc(b1-2)Man
# Outline: as §1
# [30] = molecular target: Gal(b1-4)GlcNAc(b1-2)[Gal(b1-4)GlcNAc(b1-4)]Man(a1-3)[Gal(b1-4)GlcNAc(b1-2)[Gal(b1-4)GlcNAc(b1-6)]Man(a1-6)]Man(b1-4)GlcNAc(b1-4)GlcNAc
# Outline: as §1
# [31] = molecular target: Gal(b1-4)GlcNAc(b1-3)Gal(b1-4)GlcNAc(b1-3)Gal(b1-4)GlcNAc(b1-2)[Gal(b1-4)GlcNAc(b1-3)Gal(b1-4)GlcNAc(b1-3)Gal(b1-4)GlcNAc(b1-6)]Man(a1-6)[Gal(b1-4)GlcNAc(b1-3)Gal(b1-4)GlcNAc(b1-3)Gal(b1-4)GlcNAc(b1-2)Man(a1-3)]Man(b1-4)GlcNAc(b1-4)[Fuc(a1-6)]GlcNAc
# Outline: as §1
# [32] = molecular target: Gal(b1-4)GlcNAc(b1-3)Gal(b1-4)GlcNAc(b1-3)Gal(b1-4)GlcNAc(b1-3)Gal(b1-4)GlcNAc(b1-3)Gal(b1-4)GlcNAc(b1-2)Man(a1-3)[Gal(b1-4)GlcNAc(b1-3)Gal(b1-4)GlcNAc(b1-3)Gal(b1-4)GlcNAc(b1-3)Gal(b1-4)GlcNAc(b1-3)Gal(b1-4)GlcNAc(b1-2)Man(a1-6)]Man(b1-4)GlcNAc(b1-4)GlcNAc
# Outline: as §1
# [33] = molecular target: Gal(b1-4)GlcNAc(b1-3)Gal(b1-4)GlcNAc(b1-3)Gal(b1-4)GlcNAc(b1-3)Gal(b1-4)GlcNAc(b1-3)Gal(b1-4)GlcNAc(b1-2)[Gal(b1-4)GlcNAc(b1-3)Gal(b1-4)GlcNAc(b1-3)Gal(b1-4)GlcNAc(b1-3)Gal(b1-4)GlcNAc(b1-3)Gal(b1-4)GlcNAc(b1-6)]Man(a1-6)[Gal(b1-4)GlcNAc(b1-3)Gal(b1-4)GlcNAc(b1-3)Gal(b1-4)GlcNAc(b1-3)Gal(b1-4)GlcNAc(b1-3)Gal(b1-4)GlcNAc(b1-2)Man(a1-3)]Man(b1-4)GlcNAc(b1-4)[Fuc(a1-6)]GlcNAc
# Outline: as §1
# [34] = molecular target: Gal6S(b1-4)Glc
# Outline: as §1
# [35] = molecular target: GalNAc(b1-3)Gal(a1-4)Gal(b1-4)GlcNAc(b1-3)Gal(b1-4)Glc
# Outline: as §1
# [36] = molecular target: GalNAc6S(b1-4)GlcNAc
# Outline: as §1
# [37] = molecular target: GlcA3S(b1-3)Gal(b1-4)GlcNAc(b1-3)Gal(b1-4)Glc
# Outline: as §1
# [38] = molecular target: GlcNAc(a1-6)Gal(b1-4)GlcNAc
# Outline: as §1
# [39] = molecular target: GlcNAc(b1-2)[GlcNAc(b1-4)]Man(a1-3)[GlcNAc(b1-4)][GlcNAc(b1-2)Man(a1-6)]Man(b1-4)GlcNAc(b1-4)GlcNAc
# Outline: as §1
# [40] = molecular target: GlcNAc(b1-3)Fuc
# Outline: as §1
# [41] = molecular target: GlcNAc(b1-3)Gal(b1-4)GlcNAc(b1-3)Gal(b1-4)GlcNAc(b1-3)Gal(b1-4)GlcNAc(b1-3)Gal(b1-4)GlcNAc(b1-2)Man(a1-3)[GlcNAc(b1-3)Gal(b1-4)GlcNAc(b1-3)Gal(b1-4)GlcNAc(b1-3)Gal(b1-4)GlcNAc(b1-3)Gal(b1-4)GlcNAc(b1-2)Man(a1-6)]Man(b1-4)GlcNAc(b1-4)[Fuc(a1-6)]GlcNAc
# Outline: as §1
# [42] = molecular target: GlcNAc(b1-3)[GlcNAc(b1-4)][GlcNAc(b1-6)]GlcNAc
# Outline: as §1
# [43] = molecular target: Neu5Ac(a2-3)Gal(b1-3)GlcNAc(b1-2)Man(a1-3)[Neu5Ac(a2-3)Gal(b1-3)GlcNAc(b1-2)Man(a1-6)]Man(b1-4)GlcNAc(b1-4)GlcNAc
# Outline: as §1
# [44] = molecular target: Neu5Ac(a2-3)Gal(b1-3)GlcNAc(b1-3)GalNAc
# Outline: as §1
# [45] = molecular target: Neu5Ac(a2-3)Gal(b1-4)GlcNAc(b1-2)[Neu5Ac(a2-3)Gal(b1-4)GlcNAc(b1-4)]Man(a1-3)[GlcNAc(b1-4)][Neu5Ac(a2-3)Gal(b1-4)GlcNAc(b1-2)[Neu5Ac(a2-3)Gal(b1-4)GlcNAc(b1-6)]Man(a1-6)]Man(b1-4)GlcNAc(b1-4)GlcNAc
# Outline: as §1
# [46] = molecular target: Neu5Ac(a2-3)Gal(b1-4)GlcNAc(b1-3)[Neu5Ac(a2-3)Gal(b1-4)GlcNAc(b1-6)]GalNAc
# Outline: as §1
# [47] = molecular target: Neu5Ac(a2-3)Gal(b1-4)GlcNAc(b1-6)[Neu5Ac(a2-3)Gal(b1-3)]GalNAc
# Outline: as §1
# [48] = molecular target: Neu5Ac(a2-3)Gal(b1-4)GlcNAc6S
# Outline: as §1
# [49] = molecular target: Neu5Ac(a2-6)Gal(b1-4)GlcNAc(b1-2)Man(a1-6)[Man(a1-3)]Man(b1-4)GlcNAc(b1-4)GlcNAc
# Outline: as §1
# [50] = molecular target: Neu5Ac(a2-8)Neu5Ac(a2-3)[GalNAc(b1-4)]Gal(b1-4)Glc
# Outline: as §1
binder,measurement,setting,value
B1,glycan array binding signal (z-score),[1],-0.195
same,glycan array binding signal (z-score),[2],-0.054
same,glycan array binding signal (z-score),[3],-0.372
same,glycan array binding signal (z-score),[4],0.855
same,glycan array binding signal (z-score),[5],-0.067
same,glycan array binding signal (z-score),[6],-0.063
same,glycan array binding signal (z-score),[7],4.38
same,glycan array binding signal (z-score),[8],-0.106
same,glycan array binding signal (z-score),[9],-0.23
same,glycan array binding signal (z-score),[10],-0.096
same,glycan array binding signal (z-score),[11],-0.217
same,glycan array binding signal (z-score),[12],-0.324
same,glycan array binding signal (z-score),[13],1.69
same,glycan array binding signal (z-score),[14],5.84
same,glycan array binding signal (z-score),[15],3.54
same,glycan array binding signal (z-score),[16],3.32
same,glycan array binding signal (z-score),[17],4.07
same,glycan array binding signal (z-score),[18],3.63
same,glycan array binding signal (z-score),[19],8.66
same,glycan array binding signal (z-score),[20],4.55
same,glycan array binding signal (z-score),[21],-0.077
same,glycan array binding signal (z-score),[22],-0.352
same,glycan array binding signal (z-score),[23],-0.341
same,glycan array binding signal (z-score),[24],0.396
same,glycan array binding signal (z-score),[25],0.803
same,glycan array binding signal (z-score),[26],1.87
same,glycan array binding signal (z-score),[27],0.949
same,glycan array binding signal (z-score),[28],-0.398
same,glycan array binding signal (z-score),[29],-0.334
same,glycan array binding signal (z-score),[30],1.1
same,glycan array binding signal (z-score),[31],3.3
same,glycan array binding signal (z-score),[32],3.18
same,glycan array binding signal (z-score),[33],3.77
same,glycan array binding signal (z-score),[34],-0.407
same,glycan array binding signal (z-score),[35],0.074
same,glycan array binding signal (z-score),[36],-0.377
same,glycan array binding signal (z-score),[37],-0.414
same,glycan array binding signal (z-score),[38],-0.356
same,glycan array binding signal (z-score),[39],-0.324
same,glycan array binding signal (z-score),[40],-0.323
same,glycan array binding signal (z-score),[41],-0.279
same,glycan array binding signal (z-score),[42],-0.327
same,glycan array binding signal (z-score),[43],-0.382
same,glycan array binding signal (z-score),[44],-0.337
same,glycan array binding signal (z-score),[45],-0.348
same,glycan array binding signal (z-score),[46],-0.248
same,glycan array binding signal (z-score),[47],-0.386
same,glycan array binding signal (z-score),[48],-0.278
same,glycan array binding signal (z-score),[49],-0.418
same,glycan array binding signal (z-score),[50],-0.366
